Pf growth 96h = inhibits malaria parasite growth, 96 h; P. falciparum luciferase reporter growth, 96 h; Potency, µM (doses to about 28.7 µM), for inactives: at the top dose activity change, negative = inhibition, usual class: inhibitors; 6.9% of 320,000 active; note: potency is the fitted concentration of half-maximal effect
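Two-generation exposure (96 h) targets delayed-death phenotype. Reporter parasites carrying integrated firefly luciferase, in red cells at 2% hematocrit and 0.05% parasitemia final, kept at 37 C, 5% CO2; luminescence loss indicates inhibition.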
HCMV antiviral = human cytomegalovirus inhibition; HFF cells, HCMV-luciferase reporter, 72 h; active compounds read low; activity change, negative = inhibition, % at 57.5 µM; 4.5% of 410,000 active; AID 1259415; in the data active = activity change below about -60%; inconclusive = no clear call, values can overlap the other calls; inactive = above about -39%
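After 16 h attachment at 37C, HFF cells received test compound and HCMV-luciferase (1 PFU/cell); reporter luminescence read 72 h later, data normalized against buffer-only and known inhibitor Salinomycin.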
LASV entry inh = inhibitors of Lassa virus binding or cell entry; Lassa virus pseudotype entry inhibition, cell reporter; Potency, µM (top dose mostly 37.9 µM), without a hit: top-dose activity change, negative = inhibition, most hits filed as inhibitors; 1.2% of 300,000 active; AID 540256; calls by dose curve; tested in HEK293 cells; note: potency is the fitted concentration of half-maximal effect; nearly all actives have a fitted effect of over 50% in size
Pf growth 48h = inhibits P. falciparum growth in the first generation, 48 h | P. falciparum luciferase growth in erythrocytes, 48 h | Potency, µM (top dose mostly 28.7 µM), for the others: top-dose activity change, negative = inhibition, most hits filed as inhibitors | 5.9% of 310,000 active | AID 504832; note: potency is the fitted concentration of half-maximal effect
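A one-generation exposure of luciferase-tagged malaria parasites in RPMI 1640/Albumax erythrocyte culture, 37 C and 5% CO2. Inhibition is inferred from decreased luminescence after adding detection reagent.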
MARV entry inh = blocks Marburg virus binding to or entry into cells; 1.8% of 300,000 active; Marburg virus pseudotyped entry inhibition, cell reporter; Potency, µM (titrated, usually from 37.8 µM), for inactives: top-dose activity change, negative = inhibition, hits mostly inhibitors; calls by dose curve; tested in HEK293 cells; note: potency is the fitted concentration of half-maximal effect
HCV inh = inhibitors of hepatitis C virus infection | Huh7.5.1 HCVcc-Cre infection, luciferase reporter, 44 h | Potency, µM (titrated, usually from 41.8 µM), without a hit: at the top dose activity change, negative = inhibition, usual class: inhibitors | 3.4% of 340,000 active; note: potency is the fitted concentration of half-maximal effect
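Cells seeded at 1,000/well and cultured 4 h, then compounds added followed by HCVcc-Cre virus (~0.5 moi). After 44 h further culture, luciferase substrate was added, plates held 15 min at room temperature, and luminescence read for 15 sec.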
* hit, by the source's call; ? = inconclusive; . = no result given; ! = not confirmed by another sample; [ ] = another dose, or the depositor's remark. Sampled rows, rich in hits. Any-hit rate of the full collection: about 14%. Unless noted, calls come from the whole dose curve; as a rule, active = well fitted inhibition curve with a large enough effect; inconclusive = small, poorly fitted or top-dose-only effect, or another doubt; inactive = no such curve, though single readings can be large or run the other way. % is set by controls: 0 for no effect and ±100 for the full control effect.

SMILES	Pf growth 96h	HCMV antiviral	LASV entry inh	Pf growth 48h	MARV entry inh	HCV inh
COC(=O)[C@]1(C)N[C@H](c2ccc(SC3CCCCC3)cc2)[C@@H]2C(=O)N(C)C(=O)[C@@H]21	?	?	.	?	.	-11.0%
CCC(C)(C)NC(=O)c1ccccc1Oc1ccccc1	-18.1%	-75.6*	5.0%[46.1 µM]	?	?	27.5%
N#CCc1ccc(NS(=O)(=O)c2ccc(C3CCCCC3)cc2)cc1	39.4%	-64.2*	-0.4%	11.2%	?	?
COC(=O)N(C)C[C@H]1OCc2cn(nn2)CCCC(=O)N([C@H](C)CO)C[C@@H]1C	.	20.8	.	.	.	.
CCCc1cc(Nc2c(C)n(C)n(-c3ccccc3)c2=O)n2c(nc3ccccc32)c1C#N	-1.5%	-34.0	3.5%	1.65µM*	16.8%	-4.7%
COC(=O)C1=CNC=C(C(=O)OC)C1c1ccccc1Cl	10.4%	88.4	-2.5%	-24.6%	-13.2%	-4.6%
Cc1ccccc1OCCCCn1cnc2ccccc21	-11.4%	-68.1*	-2.1%	.	-22.3%	7.94µM*
CCOC(=O)N1CCN(C(=O)C2CCN(C(=O)c3ccc([N+](=O)[O-])cc3)CC2)CC1	?	5.5	17.0%	0.0%	-1.7%	12.3%
Cc1sc2ncnc(N3CCC(C(=O)NNC(=O)c4ccc(Cl)cc4)CC3)c2c1C	?	?	12.8%	-5.9%	-27.4%	?
CCN(CC)S(=O)(=O)c1ccc(C(=O)Nc2cc(C)on2)cc1	7.38µM*	16.4	?	11.7µM*	8.0%	-7.9%
O=C(N/N=C/c1cccs1)c1cccc(S(=O)(=O)Nc2ccc(Cl)cc2)c1	-16.9%	-64.7*	-5.6%	-1.1%	22.2%[46.1 µM]	-16.0%
COc1cc(C(O)c2nc(-c3cc4ccccc4o3)cs2)ccc1F (configuration not stated)	.	-76.6*	.	.	.	.
CCOCCn1ccc2c(OCC(=O)Nc3cc(OC)ccc3OC)cccc2c1=O	?	-37.3	?	?	?	8.91µM*
CC(=O)c1cc(C)ccc1OC(=O)c1cccnc1	9.28µM*	36.8	15.6%	-23.4%	?	9.6%
C=CCN1C(=O)c2ccccc2NC1c1ccc(Br)s1 (configuration not stated)	10.4µM*	?	21.4%[46.1 µM]	13.1µM*	-3.7%[46.1 µM]	8.4%
Cc1ccc(S(=O)(=O)Nc2cc(C(F)(F)F)ccc2N2CCOCC2)c(C)c1	11.7µM*	?	?	?	?	0.2%
CCN(CC)CCSc1nnc2c3cc(C)ccc3n(Cc3ccccc3)c2n1	?	-84.7*	?	?	?	12.6µM*
COc1ccc(C(C)(C)C)cc1NC(=O)c1ccc[n+]([O-])c1	13.3%	56.1	-4.4%[46.1 µM]	40.8%	?	1.2%
Cc1ccc(C(C)C)c(OCc2ccc(C(=O)N/N=C/c3ccc(C(=O)O)cc3)cc2)c1	-5.4%	0.0	.	?	.	-13.5%
Cc1c(N(CC(=O)O)S(=O)(=O)c2ccccc2)c(=O)n(-c2ccccc2)n1C	4.65µM*	-13.2	29.3%	15.3%	-1.6%[46.1 µM]	28.7%
CCOC(=O)N1CCN(C(=O)c2cccn3c(=O)c4cc(Br)ccc4nc23)CC1	13.6%	16.9	-16.9%	-14.1%	-13.5%	2.1%
CC(C)(C)OC(=O)C[C@@H]1C/C=C\C[C@H](CC(=O)N[C@H](CO)Cc2ccccc2)C(=O)N[C@@H](Cc2c[nH]c3ccccc23)COC1=O	.	-15.6	.	.	.	?
Cc1cc(C(=O)N/N=C/c2cc(Br)ccc2OC(=O)c2ccc(Br)cc2)n[nH]1	43.4%	.	.	?	-4.8%	2.0%
O=C(N/N=C/c1ccc(Cl)cc1Cl)c1cccc(N2CCCC2=O)c1	-27.5%	-21.2	2.9%	?	?	?
O/N=C/c1cn(-c2ccccc2)nc1-c1cccnc1	13.2%	-13.6	4.1%	-5.9%[5.75 µM]	0.794µM*	?
Cn1c(CN2CCOCC2)nc2cc(NC(=O)COc3ccc([N+](=O)[O-])cc3)ccc21	?	-71.4*	2.6%	?	?	-18.1%
Cc1ccc(C)c(NC(=O)Cc2nc(CNCC(C)C)cs2)c1	3.4%	-13.3	-0.4%	1.4%	7.94µM*	7.2%
O=C(COC(=O)CCc1ccc(S(=O)(=O)N2CCOCC2)cc1)Nc1ccc(Cl)cn1	?	26.2	-2.0%	21.4%	0.794µM*!	9.8%
Cc1ccccc1NC(=O)CSc1nc(-c2ccc(F)cc2)nc2c1Cc1ccccc1O2	.	39.9	7.4%[46.1 µM]	.	2.5%[46.1 µM]	.

Source: PubChem BioAssay (National Center for Advancing Translational Sciences (NCATS))
